Pf growth 48h: P. falciparum growth inhibition at 48 hours (one generation); P. falciparum luciferase growth in erythrocytes, 48 h; Potency, µM (highest dose often 28.7 µM), for inactives: at the top dose activity change, negative = inhibition, hits mostly inhibitors; hit rate 5.9% among 310,000; also: potency is read from the fitted curve at half-maximal effect; % is scaled to controls: 0 for no effect and ±100 for the full control effect
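Compounds are pin-transferred into medium, infected erythrocytes (2% hematocrit, 0.1% parasitemia final) are added, and plates sit one parasite generation at 37 C in 5% CO2. Detection reagent is then added and luminescence measured.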
Pf growth 96h: inhibits malaria parasite growth, 96 h. P. falciparum luciferase reporter growth, 96 h. Potency, µM (top dose mostly 28.7 µM), inactives show top-dose activity change, negative = inhibition, usual class: inhibitors. hit rate 6.9% among 320,000; also: potency is read from the fitted curve at half-maximal effect; % is scaled to controls: 0 for no effect and ±100 for the full control effect
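Luminescence readout: decreased luciferase signal marks inhibited growth of reporter-expressing P. falciparum in infected red cells (2% hematocrit, 0.05% parasitemia final), exposed to compound two generations (96 h, 37 C, 5% CO2).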
HCMV antiviral: blocks human cytomegalovirus replication | AID 1259415 | HFF cells, HCMV-luciferase reporter, 72 h; hits give low values | activity change, negative = inhibition, % at 57.5 µM | hit rate 4.5% among 410,000; in the data active = activity change below about -60%; inconclusive = no clear call, values can overlap the other calls; inactive = above about -39%; also: % is scaled to controls: 0 for no effect and ±100 for the full control effect
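Inhibition of viral replication was scored as loss of reporter luminescence in HFFs infected with HCMV-luciferase (MOI 1 PFU/cell) for 72 h; compounds tested at 2 doses, normalized to buffer and Salinomycin controls.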
Shiga toxin inh: inhibitors of Shiga toxin in Vero cells | Vero cells, Shiga toxin protein synthesis inhibition reporter | inhibition, % at 38.7 µM | hit rate 9.2% among 290,000; in the data active = inhibition mostly above about 28%, no sharp cut-off; inactive = mostly below about 43%; also: 0% is about no effect
CHX counter: affects cycloheximide protein synthesis inhibition readout, counter-screen; cell reporter, cycloheximide protein synthesis inhibition counterscreen; max response, %; hit rate 12% among 300,000; AID 2314; in the data active = max response mostly above about 13%, no sharp cut-off; inactive = mostly below about 14%; also: read at 38.3 µM for the half of the compounds with a filed dose; 0% is about no effect
HCV inhibitor: HCV inhibition | Huh7.5.1 HCVcc-Cre infection, luciferase reporter, 44 h | Potency, µM (series often up to 41.8 µM), inactives show at the highest dose activity change, negative = inhibition, actives largely listed as inhibitors | hit rate 3.4% among 340,000; also: potency is read from the fitted curve at half-maximal effect; % is scaled to controls: 0 for no effect and ±100 for the full control effect
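After 44 h co-culture of compound, cells and HCVcc-Cre (~0.5 moi), substrate is added for 15 min at room temperature and luciferase measured over 15 sec. Cells were seeded at 1,000/well and pre-cultured 4 h.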
The depositor's hits bear a star; u = inconclusive; x = no result shown; [ ] = remark or other dose. A selection: hits, their analogues and other compounds. The true share with any hit is near 21%. Unless noted, calls follow the shape of the dose curve; as a rule, active = well fitted inhibition curve with a large enough effect; inconclusive = small, poorly fitted or top-dose-only effect, or another doubt; inactive = no such curve, though single readings can be large or run the other way.

SMILES	Pf growth 48h	Pf growth 96h	HCMV antiviral	Shiga toxin inh	CHX counter	HCV inhibitor
CCN1CCN(C(=O)C2=CC(c3ccc(OC)cc3)=NS(=O)(=O)N2C)CC1	19%	u	-64*	7	3	11%
c1cc(CNc2ccc(N3CCOCC3)cc2)ccn1	x	u	-23	49*	33*	5%
O=C(Nc1ccc(-c2nc3cc(NC(=O)c4cccs4)ccc3o2)cc1)c1cccs1	30%	u	-70*	-1	0	11µM*
Cc1cccc2cc(CN(Cc3ccco3)C(=O)Nc3cccc(C#N)c3)c(Cl)nc12	9.3µM*	13µM*	-31	5	-2	u
Cc1cc(C(=O)Nc2ccccc2C(=O)O)ccc1NC(=O)COc1ccccc1Cl	0%	u	15	-27	-3	1%
Cc1ccc(CNc2oc(-c3cccs3)nc2C#N)cc1	15%	u	-17	17	20	-28%
CC(C)CN(CC(C)C)S(=O)(=O)c1ccc(C(=O)Nc2sc3c(c2C(N)=O)CCN(C(C)C)C3)cc1	x	x	-82*	x	x	x
CN(C)CCN(C(=O)c1ccc(Br)s1)c1nc2cc3c(cc2s1)OCCO3	169%	186%	46	68*	44*	11%
COc1ccc(CC(=O)N2CCc3c([nH]c4ccccc34)C2c2ccc(SC)cc2)cc1 (centres undefined)	x	x	-10	x	x	x
CC(=O)Nc1ccc(S(=O)(=O)N[C@@H](C)C(=O)OCC(=O)Nc2ccc3c(c2)OCCO3)cc1	x	x	22	x	x	9%
Cc1cc(C)cc(C(=O)NC(=S)Nc2ccc3c(c2)OCCO3)c1	145%	0.93µM*	-29	74*	31*	u
Cc1nc2ccc(C(=O)Nc3ccc(N(C)C)cc3)cc2s1	x	x	18	x	x	5%
Cc1cc(C)c(C(=O)CSc2n[nH]c(-c3ccncc3)n2)c(C)c1	-13%	-10%	-66*	20	-6	7%
COc1ccc(N(Cc2ccccc2)S(=O)(=O)c2cccc(C(=O)Nc3ncccc3C)c2)cc1	u	u	6	x	x	u
COCCCn1c(=N)c(C(=O)NCc2cccnc2)cc2c(=O)n3cc(C)ccc3nc21	x	x	9	x	x	x
COC(=O)CN1C(=O)S/C(=C/c2cc(C)n(C)c2C)C1=O	68%	u	32	35*	28*	-4%
O=C1c2cccc(OCC(=O)N3CCCc4ccccc43)c2CCN1Cc1ccc(Br)cc1	u	u	u	-5	12	u
O=C(CCl)Nc1cccc(Oc2cnccn2)c1	x	3.7µM*	u	-7	13	-24%
CSc1ccc(-c2sc(Nc3ccccc3)n[n+]2-c2ccccc2)cc1	u	1.9µM*	x	53*	36*	-30%
Cc1cc(C)c(C)c(S(=O)(=O)N2CCN(c3ncnc4ccccc34)CC2)c1C	12µM*	u	u	x	x	2.5µM*
COc1ccc(CCNC(=O)CCCn2nc(C)c3sc4ccccc4c3c2=O)c(OC)c1	x	x	-11	x	x	x
CC(=O)c1ccc(OCc2cc(C(=O)N3CCC[C@H]3CO)no2)cc1	-12%	u	0	17	11	22%
Cc1cc(C2C(=O)NC(=O)C2=O)c(C)cc1Br (centres undefined)	x	x	-26	x	x	-21%
O=C(NCc1ccccn1)Nc1ccc(Cl)cc1Cl	67%	u	63	66*	37*	9%
S=C1NCN(Cc2cccnc2)CN1Cc1ccccc1	15%	1%	13	12	1	-12%
SMILES	Pf growth 48h	Pf growth 96h	HCMV antiviral	Shiga toxin inh	CHX counter	HCV inhibitor
NCCCCCc1cnc[nH]1	x	x	x	16	-2	x
COc1ccc(C(=O)NCC2(c3ccccc3)CCOCC2)cc1[N+](=O)[O-]	-24%	u	-25	-8	1	-3%
Cc1csc(C(C#N)C(=O)c2cc3ccccc3o2)n1 (centres undefined)	100%	20%	-21	55*	25*	-11%
Cc1ccc(C(=O)Nc2nc(C(C)(C)C)cs2)s1	20%	x	-34	158*	57*	u
CC(=O)c1cccc(Nc2nc(-c3sc(C)nc3C)cs2)c1	-20%	362%	3	20	12*	8.9µM*
Cc1ccc2c(CN3CC(C)CC(C)C3)cc(=O)oc2c1C (centres undefined)	u	15µM*	49	7	6	u
C=Cc1cccc(NC(=O)COc2ccccc2)c1	52%	u	-6	41	35*	u
Cc1cccc(NC(=O)Nc2ccncc2)c1	0%	u	17	49	3	-5%
COc1ccc(N(CC(=O)Nc2cc(OC)cc(OC)c2)S(=O)(=O)c2c(C)noc2C)cc1	x	x	-21	x	x	x
CCn1nnc(NC(=O)c2ccco2)n1	40%	-3%	34	5	6	19%
COc1ccc([C@H]2Cc3cc(O)cc(O)c3C(=O)O2)cc1O	x	x	-102*	x	x	13%
O=C(CN1C(=O)C(c2ccc(F)cc2)=NC12CCCC2)Nc1ccc(F)cc1	0%	11%	-78*	-22	2	2.5µM*
O=C(/C=C/c1ccc(F)cc1)NC(=S)N1CCN(c2ccccn2)CC1	39%	u	44	98*	43*	8%
O=C(COC(=O)c1ccc(Cl)nc1)NNC(=O)c1ccc(Cl)cc1	-3%	28%	-2	x	x	0%
Cc1ccc(C(=O)N/C(=C/c2cccs2)C(=O)N2CCCCCC2)cc1	-3%	-2%	21	-11	6	5%
CCN(CC)S(=O)(=O)c1ccc2oc(C(=O)NCc3ccc(F)cc3)c(C)c2c1	8.3µM*	x	u	-8	-2	u
COc1ccc(C(=O)N/N=C(\C)CC(=O)Nc2ccccn2)cc1OC	15%	-22%	13	1	-6	0%
O=C(Nc1ccccc1C(=O)OCc1cc(=O)n2nc(C3CC3)sc2n1)c1cccc(Cl)c1	x	x	23	x	x	x
O=C1CSC(=S)N1/N=C/c1ccc2c(c1)OCCO2	x	46%	43	57*	35*	3%
O=C(Nc1ncc(Cc2ccccc2Cl)s1)c1ccc2c(c1)CC(c1ccccc1)OC2=O (centres undefined)	x	x	3	x	x	x
